The record followed here is PubChem BioAssay (NCATS).

Each structure is given as a SMILES string. Results filed as inconclusive are left out. Values without a mark were called inactive. Active and inactive are the calls of the source. Calls come from the whole dose curve; tested in HEK293 reporter line.
% is set by controls: 0 for no effect and ±100 for the full control effect; potency is the fitted concentration of half-maximal effect.

The experiment is described as follows: qHTS for Inhibitors of the Functional Ribonucleoprotein Complex (vRNP) of Lassa (LASV) Arenavirus: Viability assay - alamar blue signal for LASV Primary Screen (AID 1347083). Note: nearly all actives have a fitted effect of over 80% in size. The note with it: cell viability, alamar blue fluorescence (LASV minigenome counter-screen); series mostly up to 57.5 µM; activity change, negative = reduced viability: at the top concentration. Background: Quantitative high-throughput screening tests each substance at several concentrations.
Turning to `C[C@H]([C@@H](O)[C@@H](O)[C@@H](C)C(C)(C)C)[C@H]1CC[C@H]2C3CC[C@H]4C[C@H](OS(=O)(=O)O)[C@@H](OS(=O)(=O)O)C[C@]4(C)[C@H]3CC[C@]12C` (stereo not given in full), the “activity change, negative = reduced viability” value was 12.7%.
For the compound `CO[C@H]1O[C@@H]2O[C@@]3(C)CC[C@@H]4[C@@H](C)CC[C@@H]([C@H]1C)[C@@]24OO3`, the “activity change, negative = reduced viability” value was -28.7%.
With `O=C(O)CCNc1cc(N2CCc3ccccc3CC2)nc(-c2ccccn2)n1`, the “activity change, negative = reduced viability” value was -7.86%.
With `COC(=O)C1C2CC3c4[nH]c5cc(OC)ccc5c4CCN3CC2CC(O)C1OC` (stereo not given), the “activity change, negative = reduced viability” value was 9.65%.
Regarding `COc1cc(/C=C/C(=O)c2ccc(O)cc2O)ccc1O`, the “activity change, negative = reduced viability” value was 2.93%.
Take `O=c1ccn([C@@H]2O[C@H](COP(=O)(O)O)[C@@H](O)[C@H]2O)c(=O)[nH]1`: the “activity change, negative = reduced viability” value is -14.5%.
Turning to `O=C(O)C[C@H](O)C[C@H](O)C=Cc1c(C2CC2)nc2ccccc2c1-c1ccc(F)cc1`, the Potency was 24.3 µM (active).
In the case of `CCCCCOC(=O)Nc1nc(=O)n([C@@H]2O[C@H](C)[C@@H](O)C2O)cc1F` (stereo not given in full), the “activity change, negative = reduced viability” value was -27.9%.
Same read-out and setting: the same measure for `COc1ccc(C2CC(=O)c3c(O)cc(O)cc3O2)cc1O` (stereo not given): -0.227%; for `COC(/C(C)=C/C=C/C(C)=C/c1coc(C)n1)C(C)C1CC(O)C2(C)OC2C=CC(C)C2CC(CC(=O)O2)CC2OC2C(=O)O1` (stereo not given): 12.8%.
With `CCCCCC(=O)N[C@@H](c1ccccc1)[C@@H](O)C(=O)O[C@H]1C[C@@]2(O)[C@@H](OC(=O)c3ccccc3)C3[C@](C)(C(=O)[C@H](O)C(=C1C)C2(C)C)[C@@H](OC1OCC(O)C(O)C1O)C[C@H]1OC[C@@]31OC(C)=O` (stereo not given in full), the “activity change, negative = reduced viability” value is -74.3%.
For the compound `CC(C)c1c(C(=O)Nc2ccccc2)c(-c2ccccc2)c(-c2ccc(F)cc2)n1CC[C@H](O)C[C@@H](O)CC(=O)O`, the “activity change, negative = reduced viability” value is -26.8%.
Still for that read-out and setting: the same measure for `COc1ccc(-c2cc(=O)c3c(O)cc(O)c(-c4cc(-c5cc(=O)c6c(O)cc(OC)cc6o5)ccc4OC)c3o2)cc1`: 6.8% [at 24.7 µM].
On to `Cc1cnn(C)c1C(=O)Nc1cc(Nc2ccc3c(C=Cc4ccccn4)n[nH]c3c2)ccc1F`, for which the Potency was 19.3 µM (active).
Turning to `CON=C(C(=O)N[C@@H]1C(=O)N2C(C(=O)O)=C(CSC(=O)c3ccco3)CS[C@H]12)c1csc(N)n1`, the “activity change, negative = reduced viability” value was -3.48%.
